From PubChem BioAssay
The entries come from a sample that favours hits as a whole.
Anthrax LF inh2: anthrax lethal factor protease inhibition | P15917 | multiplex microsphere protease cleavage assay, LF | inhibition, % at 10 µM | 0.12% of 360,000 active | AID 588501; further: plate controls were buffer without enzyme for full effect and enzyme alone for no effect
TcdB GH inh: inhibitors of Clostridioides difficile toxin B glycohydrolase; inhibition, % at 9.99 µM; P18177; AID 652162; 0.24% of 350,000 active; TcdB glycohydrolase enzymatic assay, plate reader; in the data active means inhibition above about 10%
BoNT A protease: BoNT A light chain protease inhibition. multiplex microsphere protease substrate cleavage, flow cytometry. inhibition, % at 10 µM. 0.17% of 360,000 active; further: plate controls were buffer without enzyme for full effect and enzyme alone for no effect
Bead autofluor: flagged as autofluorescent in microsphere protease counterscreen. compound autofluorescence counterscreen, microsphere flow cytometry; hits give high values. fluorescence intensity (test concentration not listed). 3.1% of 360,000 active; in the data active means fluorescence intensity above about 16000; inconclusive means no clear call, values can overlap the other calls
BoNT F protease: blocks Botulinum neurotoxin F light chain protease; Multiplex microsphere protease cleavage assay, flow cytometry; inhibition, % at 10 µM; 0.22% of 360,000 active; AID 588497; in the data active means inhibition above about 35%, passing the limit was not always enough; inconclusive means no clear call, values can overlap the other calls; further: plate controls were buffer without enzyme for full effect and enzyme alone for no effect
* = called active by the depositor; ? = inconclusive; / = no result shown. Unless noted, no stated cut-off is given here; in the data, active means inhibition above about 30%; inconclusive means no clear call, values can overlap the other calls; inactive means below that.

SMILES	Anthrax LF inh2	TcdB GH inh	BoNT A protease	Bead autofluor	BoNT F protease
CCCNC(=O)N(C)C[C@@H]1Oc2cc(-c3cccnc3)ccc2S(=O)(=O)N([C@@H](C)CO)C[C@H]1C	/	0	/	/	/
C[C@@H]1CN([C@H](C)CO)C(=O)c2cc(C#Cc3ccccc3F)cnc2O[C@@H]1CN(C)C(=O)C1CCC1	/	2	/	/	/
S=C(NCCN1CCOCC1)Nc1ccc(Nc2ccccc2)cc1	-4	31*	0	3386	-2
Cc1noc(C)c1C(=O)NNc1ccc(C(C)C)cc1	/	-2	/	/	/
C[C@H](CO)N1C[C@H](C)[C@@H](CN(C)C(=O)Nc2ccccc2)Oc2ccc(NS(=O)(=O)c3ccc(Cl)cc3)cc2CC1=O	/	0	/	/	/
COc1ccc(NS(=O)(=O)c2cccc3cccnc23)cc1	3	/	1	6368	-1
O=C(C[C@@H]1CC[C@H]2[C@@H](COC[C@H](O)CN2C(=O)Nc2ccc(Cl)c(Cl)c2)O1)NCc1ccc(Cl)c(Cl)c1	/	-2	/	/	/
Cc1ccccc1N(CC(=O)NCC1CCCO1)C(=O)C1(C)CC(=O)N=C2C=CC=CN21 (stereo unspecified)	-2	/	0	23341*	0
CN1CCN(NC(=O)CN2C(=O)/C(=C/c3c(Cl)cccc3Cl)SC2=S)CC1	-5	/	1	4385	9
Cc1ccc(-c2nnc(SCC(=O)Nc3nc4c(s3)CCCC4)n2C)cc1	-2	/	0	10135	4
CCN1CCN(c2ccc(NC(=O)c3ccc4c(c3)OCO4)cc2)CC1	-8	/	-1	16331*	-9
O=C(c1ccccc1)N1CCc2ccccc21	9	/	-1	?	10
O=C(CN(Cc1cccs1)C(=O)CN1C(=O)COc2ccccc21)NCc1ccco1	-6	/	7	19004*	7
CCN1CCN(c2nc3ccccc3nc2C(C#N)S(=O)(=O)c2ccc(C)c(C)c2)CC1 (stereo unspecified)	-1	1	0	22821*	-2
O=C(CN1CCC(C(=O)c2ccc(F)cc2)CC1)Nc1ccccc1	0	/	1	19525*	-1
O=C1[C@H]2[C@@H](C(=O)N1c1cc(Cl)cc(Cl)c1)[C@]1(C(=O)Nc3ccccc31)N1CCC[C@@H]21	-2	/	0	20946*	-1
Cc1noc(C)c1NC(=O)Nc1ccc2c(c1)CC(=O)N([C@H](C)CO)C[C@@H](C)[C@@H](CN(C)S(=O)(=O)c1cccs1)O2	/	0	/	/	/
Cc1nn(Cc2ccc(F)cc2)c(C)c1NC(=O)c1cnn2c1NC(c1cccs1)CC2C(F)(F)F (stereo unspecified)	-1	/	2	22509*	2
COc1cc2c(cc1NC(=O)CCCCCN1C(=O)CCC1=O)oc1ccccc12	0	/	0	24230*	-2
CCC(=O)Nc1ccc2c(c1)C(=O)N(C)C[C@@H](OC)[C@@H](C)CN(C(=O)C1CCC1)[C@@H](C)CO2	/	0	/	/	/
O=C(CCc1nc(-c2ccccc2)no1)NCc1ccco1	-5	/	1	4955	-11
O=C(CCC1CCCCC1)NNC(=O)c1cnccn1	-3	1	-2	9736	-9
O=C1CC(c2ccco2)CC(O)=C1C=Nc1cc(Cl)ccc1O (stereo unspecified)	1	/	1	4222	22
COc1ccc(NC(=S)NNC(=O)OC(C)(C)C)cc1OC	-3	/	?	24133*	-4
Cc1cccc(NC(=O)c2cccc3c2C(=O)c2ccccc2-3)c1	0	/	0	23188*	0
SMILES	Anthrax LF inh2	TcdB GH inh	BoNT A protease	Bead autofluor	BoNT F protease
CCOC(=O)C1CCN(C(=O)C(=O)c2cn(CC(=O)N3CCCCCC3)c3ccccc23)CC1	31*	1	44*	8139	17
C[C@@H]1CN([C@@H](C)CO)C(=O)c2cc(NC(=O)Nc3ccc(F)cc3)ccc2O[C@@H](C)CCCCO[C@@H]1CN(C)C(=O)c1ccccc1	/	-3	/	/	/
COc1ccc(NC(=O)COC(=O)c2cc(OC)c(OC)cc2NC(=O)c2ccco2)cc1OC	-3	/	0	21054*	-2
Fc1ccc(-c2nnc3sc(C4COc5ccccc5O4)nn23)cc1 (stereo unspecified)	-7	/	0	8024	1
Cc1nnc(NC(=O)CCSc2ccc(Cl)cc2)s1	0	-1	0	2675	-3
C[C@@H]1CN([C@@H](C)CO)C(=O)c2cc(NC(=O)CCN3CCOCC3)ccc2O[C@H]1CN(C)Cc1ccc2c(c1)OCO2	/	-2	/	/	/
CCCCN(c1ccccc1)S(=O)(=O)c1ccc2c(c1)CCN2C(=O)CCC(=O)O	-6	/	2	22207*	1
COc1ccc2c3c([nH]c2c1)[C@@H](CO)N(S(C)(=O)=O)CC31CN(C(=O)c2ccncc2)C1	/	1	/	/	/
COc1cc2cc(CN(Cc3ccc4c(c3)OCO4)C(=O)c3ccco3)c(=O)[nH]c2cc1OC	-4	/	-2	16500*	-8
Fc1ccc(CNn2cnnc2SCc2ccc(F)cc2)cc1	14	/	1	6004	1
CCCn1c(SCC(=O)Nc2nc3c(s2)CCCC3)nc2c1c(=O)n(C)c(=O)n2C	0	/	-1	23637*	-2
O=C(COC(=O)c1cccnc1Nc1ccccc1F)NCCN1C(=O)CSC1=O	-1	1	10	4198	69*
Cc1ccc(C)c(NC(=S)NNC(=O)c2ccc(Br)o2)c1	0	/	-5	21935*	-5
C[C@H]1CN([C@@H](C)CO)C(=O)c2cc(NC(=O)Cc3ccccc3)ccc2O[C@H]1CN(C)CC1CCCCC1	/	0	/	/	/
CCCCC(=O)Nc1ccc(NC(=O)c2ccc3c(c2)OCO3)cc1OC	-4	/	2	22707*	2
CCCCCNC(=O)CCCCn1c(=O)[nH]c2cc(OCC)c(OCC)cc2c1=O	1	/	-1	4282	-8
CCOC(=O)CSCC(=O)Nc1cc(C)ccc1C	-2	0	-9	26149*	-10
Cc1ccc(COn2c(-c3ccc(Cl)cc3)nc3ccc([N+](=O)[O-])cc32)cc1	-13	/	-1	4264	-9
Cc1ccc(C(=O)Nc2ccc(S(=O)(=O)N3CCCC3)cc2)o1	0	1	1	5745	-3
Cc1ccc2nc(C3CCN(C(=O)NCc4ccccc4)CC3)[nH]c2c1	-5	/	-3	17071*	-5
O=C(NCCO)c1ccc(Cl)c(Cl)c1	-3	/	1	4898	-13
Cc1ccc(C(=O)Nc2nccs2)s1	10	1	-1	2950	-14
COc1ccc([C@@H]2Sc3cc(OC)ccc3N(CCN(C(C)C)C(C)C)C(=O)[C@H]2OC(C)=O)cc1	-4	/	3	20962*	5
Cc1ccc(C(=O)Nc2nnc(-c3ccncc3)o2)cc1	-6	2	-1	3956	-5
O=S(=O)(c1ccc(Cl)s1)N1CCC(Cc2ccccc2)CC1	0	/	-3	23306*	-5
COc1ccc(OC)c(C(=O)c2nc3c(n2O)CCCCC3)c1	-2	/	-2	23230*	-6
